Data on 40 compounds can be found in ChEMBL document CHEMBL2218924, “A broad activity screen in support of a chemogenomic map for kinase signalling research and drug discovery” (Biochem J, 2013).

Each structure is given as a SMILES string.

This assay concerns the target T1, Testis-specific serine/threonine-protein kinase 2 (Homo sapiens) (UniProt Q96PF2).
T1 sequence (whole entry): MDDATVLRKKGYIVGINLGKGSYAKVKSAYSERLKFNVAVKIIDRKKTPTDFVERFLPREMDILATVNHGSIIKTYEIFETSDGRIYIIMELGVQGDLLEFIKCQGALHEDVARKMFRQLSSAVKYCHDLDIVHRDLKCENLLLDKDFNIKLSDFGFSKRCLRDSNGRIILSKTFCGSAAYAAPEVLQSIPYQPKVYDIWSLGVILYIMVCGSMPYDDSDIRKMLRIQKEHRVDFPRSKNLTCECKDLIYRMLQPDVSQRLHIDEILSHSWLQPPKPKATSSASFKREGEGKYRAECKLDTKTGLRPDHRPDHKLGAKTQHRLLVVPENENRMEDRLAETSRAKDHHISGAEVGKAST
The settings on record: at 1 µM.
Usually residual activity stands for the signal under treatment as a percentage of the control signal. Regarding `Cn1cnc2cc3c(Nc4cccc(Br)c4)ncnc3cc21`, the residual activity was 100%.

On to `CN(C)CCCn1cc(C2=C(c3c[nH]c4ccccc34)C(=O)NC2=O)c2ccccc21`, for which the residual activity came out at 103%.

Consider `O=C1C(Cl)=C(N2C(=O)CCC2=O)C(=O)c2ccccc21`, for which the residual activity is 84%.

For `N#C/C(=C(\N)Sc1ccc(N)cc1)c1ccccc1C(F)(F)F`, the residual activity is 62%.

On to `c1ccc(-c2n[nH]c3c2oc2ccccc23)cc1`, for which the residual activity is 96%.

For `Nc1nc(Nc2ccc(S(N)(=O)=O)cc2)nn1C(=O)c1c(F)cccc1F`, the residual activity is 103%.

As to `CCOc1cc2ncnc(Nc3cccc(Br)c3)c2cc1OCC`, the residual activity amounted to 82%.

In the case of `Nc1cccc(-c2cc3c(Oc4cccc(O)c4)ncnc3[nH]2)c1`, the residual activity turned out to be 82%.

Take `CSc1nc(-c2ccc(F)cc2)c(-c2ccnc(NC(C)c3ccccc3)c2)[nH]1` (stereo not given): the residual activity came to 98%.

For the compound `COc1cccc(-c2cc(=O)c3ccccc3o2)c1N`, the residual activity was determined as 89%.

For `CO[C@@H]1[C@H](N(C)C(=O)c2ccccc2)C[C@H]2O[C@]1(C)n1c3ccccc3c3c4c(c5c6ccccc6n2c5c31)C(=O)NC4`, the residual activity came to 51%.

Regarding `Nc1ncnc2c1cnn2-c1ccccc1`, the residual activity amounted to 93%.

In the case of `COc1ccc(C(=O)Nc2sc3c(c2C(N)=O)CCCC3)cc1OC`, the residual activity amounted to 94%.

`CC(=O)O/N=C1\C(=C2\C(=O)Nc3cc(Br)ccc32)Nc2ccccc21`: the residual activity was determined as 79%.

`Cc1cc2ncc(-c3ccccc3)nc2cc1C`: the residual activity came to 91%.

For the compound `O=C1Nc2cc(Br)ccc2/C1=C1/Nc2ccccc2/C1=N\O`, the residual activity came out at 73%.

On to `CCN(CC)C(=O)c1ccc(Nc2nc(OCC3CCCCC3)c3nc[nH]c3n2)cc1`, for which the residual activity is 62%.

For the compound `O=C(Nc1nc2ccccc2n1CCN1CCOCC1)c1cccc([N+](=O)[O-])c1`, the residual activity came to 102%.

In the case of `N#CC(C#N)=C(N)/C(C#N)=C/c1ccc(O)cc1`, the residual activity is 85%.

Turning to `COc1ccc2c(c1)c(C1=C(c3c[nH]c4ccccc34)C(=O)NC1=O)cn2CCCN(C)C`, the residual activity was determined as 81%.

`Cn1sc(=O)n(Cc2ccccc2)c1=O`: the residual activity came out at 88%.

Take `NC(=O)c1ccc2[nH]c(-c3ccc(Oc4ccc(Cl)cc4)cc3)nc2c1`: the residual activity was 98%.

As for `Cc1nc(-c2ccccc2)c(-c2ccncc2)o1`, the residual activity worked out at 97%.

Take `CC[n+]1c(/C=C/N(C)c2ccccc2)n(-c2ccccc2)c2ccc(-c3nc4ccccc4s3)cc21`: the residual activity is 104%.

Consider `CCN(CC)CCNC(=O)c1c(C)[nH]c(/C=C2\C(=O)Nc3ccc(Cl)cc32)c1C`, for which the residual activity was found to be 62%.

As for `CC(=O)c1ccc(N2CCOCC2)cc1O`, the residual activity was found to be 89%.

For the compound `CCN1/C(=C/C(C)=O)Sc2ccc(OC)cc21`, the residual activity was determined as 77%.

As to `CC(C)n1cnc2/c(=N/c3cccc(Cl)c3)nc(NCCO)[nH]c21`, the residual activity turned out to be 88%.

Consider `COc1ccc(OC)c2c(=S)c3ccccc3[nH]c12`, for which the residual activity was determined as 106%.

Take `O=c1cc(-c2cccc3c2Sc2ccccc2S3)oc(N2CCOCC2)c1`: the residual activity was found to be 112%.

Take `O=C1NC(=O)/C(=C\c2ccc3nccnc3c2)S1`: the residual activity came to 90%.

Consider `CCOC(=O)c1c(C)[nH]c(/C=C2\C(=O)Nc3ccccc32)c1C`, for which the residual activity came to 90%.

Take `CCCCc1c(-c2ccc(O)cc2)[nH]c2nccnc12`: the residual activity is 94%.

For `Cn1nc2c3c(cccc31)C(=O)c1ccccc1-2`, the residual activity was 79%.

Consider `Nc1nc(Nc2ccc(S(N)(=O)=O)cc2)nn1C(=S)Nc1c(F)cccc1F`, for which the residual activity was 61%.

For `COc1cc2ncnc(Nc3ccc(O)c(Br)c3)c2cc1OC`, the residual activity came out at 93%.

Turning to `O=c1c2ccccc2[nH]c(=S)n1CCN1CCC(=C(c2ccc(F)cc2)c2ccc(F)cc2)CC1`, the residual activity is 96%.

Consider `Cc1cccc(-c2[nH]c(C(C)(C)C)nc2-c2ccc3c(c2)OCO3)n1`, for which the residual activity is 93%.

Consider `O=c1cc(N2CCNCC2)oc2c(-c3ccccc3)cccc12`, for which the residual activity was 92%.

`N#C/C(=C1/Nc2ccccc2S1)c1ccnc(NCCc2cccnc2)n1`: the residual activity came to 82%.
